# Data as given in article PMC5540273 (PLoS ONE, 2017).
# Values joined by “and” are separate entries in the source; they are usually repeats but may differ in a detail not shown here. Identical values can stand only once. Like-named read-outs stand apart in the source and are kept apart here.
# Experiments:
# Conditions in all cases: concentration: 1 μM, replicates: in singlicate, n = 1
# [1] = tested on: T1, PYK2
# T1 construct: gene PTK2B
# [2] = tested on: QSK
# [3] = tested on: RAF1
# [4] = tested on: RET
# [5] = tested on: RIOK1
# [6] = tested on: RIOK2
# [7] = tested on: RIOK3
# [8] = tested on: RIPK1
# [9] = tested on: RIPK2
# [10] = tested on: RIPK4
# [11] = tested on: RIPK5
# [12] = tested on: ROCK1
# [13] = tested on: ROCK2
# [14] = tested on: ROS1
# [15] = tested on: RPS6KA4(Kin.Dom.1-N-terminal)
# [16] = tested on: RPS6KA4(Kin.Dom.2-C-terminal)
# [17] = tested on: RPS6KA5(Kin.Dom.1-N-terminal)
# [18] = tested on: RPS6KA5(Kin.Dom.2-C-terminal)
# [19] = tested on: T2, RSK1(Kin.Dom.1-N-terminal)
# T2 construct: gene RPS6KA1
# [20] = tested on: T3, RSK1(Kin.Dom.2-C-terminal)
# T3 construct: gene RPS6KA1
# 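Also: KINOMEscan kinase panel screen.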
smiles,measurement,setting,value
Cc1nnc(-c2ccc(C)c(-c3ccc(C(=O)Nc4ccc(NS(C)(=O)=O)cc4)cc3)c2)o1 [GW702865],%Inh,[1],0%
same,%Inh,[2],0%
same,%Inh,[3],2%
same,%Inh,[4],45%
same,%Inh,[5],22%
same,%Inh,[6],0%
same,%Inh,[7],27%
same,%Inh,[8],36%
same,%Inh,[9],14%
same,%Inh,[10],0%
same,%Inh,[11],4%
same,%Inh,[12],0%
same,%Inh,[13],11%
same,%Inh,[14],0%
same,%Inh,[15],1%
same,%Inh,[16],0%
same,%Inh,[17],0%
same,%Inh,[18],17%
same,%Inh,[19],13%
same,%Inh,[20],0%
Cl.Cl.Cl.Fc1ccc(-c2ncn(C3CCNCC3)c2-c2ccnc(Nc3ccccc3)n2)cc1 [SB-238039],%Inh,[1]; 1 µM,0% and 12%
same,%Inh,[2],0%
same,%Inh,[3]; 1 µM,18% and 8%
same,%Inh,[4]; 1 µM,8% and 20%
same,%Inh,[5]; 1 µM,11% and 52%
same,%Inh,[6],0%
same,%Inh,[7]; 1 µM,3% and 32%
same,%Inh,[8]; 1 µM,35% and 0%
same,%Inh,[9]; 1 µM,76% and 65%
same,%Inh,[10]; 1 µM,13% and 42%
same,%Inh,[11]; 1 µM,82% and 61%
same,%Inh,[12]; 1 µM,27% and 0%
same,%Inh,[13]; 1 µM,32% and 9%
same,%Inh,[14],0%
same,%Inh,[15]; 1 µM,16% and 4%
same,%Inh,[16]; 1 µM,0% and 4%
same,%Inh,[17]; 1 µM,36% and 11%
same,%Inh,[18]; 1 µM,23% and 0%
same,%Inh,[19],0%
same,%Inh,[20]; 1 µM,64% and 35%
NCC(NC(=O)c1cc(-c2cn[nH]c2)c(-c2ccnc3[nH]ccc23)s1)c1ccccc1.O=C(O)C(F)(F)F.O=C(O)C(F)(F)F (stereo not shown) [GSK1325775],%Inh,[1],0%
same,%Inh,[2],9%
same,%Inh,[3],0%
same,%Inh,[4],18%
same,%Inh,[5],99.4%
same,%Inh,[6],34%
same,%Inh,[7],100%
same,%Inh,[8],19%
same,%Inh,[9],0%
same,%Inh,[10],31%
same,%Inh,[11],16%
same,%Inh,[12],100%
same,%Inh,[13],99.9%
same,%Inh,[14],0%
same,%Inh,[15],47%
same,%Inh,[16],43%
same,%Inh,[17],13%
same,%Inh,[18],60%
same,%Inh,[19],24%
same,%Inh,[20],5%
O=C(NCCNc1ccnc(Nc2ccc(F)cc2)n1)c1cc2ccccc2s1 [GSK1379874],%Inh,[1],29%
same,%Inh,[2],0%
same,%Inh,[3],10%
same,%Inh,[4],0%
same,%Inh,[5],23%
same,%Inh,[6],0%
same,%Inh,[7],24%
same,%Inh,[8],0%
same,%Inh,[9],0%
same,%Inh,[10],18%
same,%Inh,[11],0%
same,%Inh,[12],29%
same,%Inh,[13],30%
same,%Inh,[14],15%
same,%Inh,[15],0%
same,%Inh,[16],0%
same,%Inh,[17],4%
same,%Inh,[18],0%
same,%Inh,[19],26%
same,%Inh,[20],0%
COc1ccc(CNC(=O)NC2CCN(c3ccnc(Nc4ccc(OC)cc4)n3)C2)cc1 (stereo not shown) [GSK1379727],%Inh,[1],1%
same,%Inh,[2],0%
same,%Inh,[3],12%
same,%Inh,[4],15%
same,%Inh,[5],8%
same,%Inh,[6],0%
same,%Inh,[7],18%
same,%Inh,[8],50%
same,%Inh,[9],0%
same,%Inh,[10],0%
same,%Inh,[11],55%
same,%Inh,[12],40%
same,%Inh,[13],40%
same,%Inh,[14],0%
same,%Inh,[15],0%
same,%Inh,[16],0%
same,%Inh,[17],7%
same,%Inh,[18],0%
same,%Inh,[19],0%
same,%Inh,[20],0%
Nc1nccc(-c2c(-c3ccc(F)cc3)ncn2C2CCN(CC(F)(F)F)CC2)n1 [SB-236560],%Inh,[1],5%
same,%Inh,[2],0%
same,%Inh,[3],0%
same,%Inh,[4],12%
same,%Inh,[5],32%
same,%Inh,[6],0%
same,%Inh,[7],19%
same,%Inh,[8],0%
same,%Inh,[9],51%
same,%Inh,[10],72%
same,%Inh,[11],13%
same,%Inh,[12],38%
same,%Inh,[13],49%
same,%Inh,[14],14%
same,%Inh,[15],0%
same,%Inh,[16],0%
same,%Inh,[17],0%
same,%Inh,[18],0%
same,%Inh,[19],0%
same,%Inh,[20],27%
NCCNS(=O)(=O)c1ccc(-c2ccnc3[nH]ccc23)cc1 [GSK977617],%Inh,[1]; 1 µM,31% and 21%
same,%Inh,[2]; 1 µM,6% and 15%
same,%Inh,[3]; 1 µM,2% and 0%
same,%Inh,[4]; 1 µM,28% and 19%
same,%Inh,[5]; 1 µM,91.4%
same,%Inh,[6]; 1 µM,93.8% and 88%
same,%Inh,[7]; 1 µM,78% and 84%
same,%Inh,[8]; 1 µM,9% and 8%
same,%Inh,[9],0%
same,%Inh,[10]; 1 µM,50% and 29%
same,%Inh,[11]; 1 µM,3% and 0%
same,%Inh,[13],99.8%
same,%Inh,[14]; 1 µM,65% and 43%
same,%Inh,[15]; 1 µM,48% and 33%
same,%Inh,[16]; 1 µM,99.2% and 98.5%
same,%Inh,[17]; 1 µM,47% and 33%
same,%Inh,[18]; 1 µM,97.6% and 94.8%
same,%Inh,[19]; 1 µM,62% and 27%
same,%Inh,[20]; 1 µM,63% and 41%
O=c1cc(N2CCOCC2)nc2n(Cc3cccc(Cl)c3Cl)c(C3CC3)nn12 [GSK2358994],%Inh,[1],0%
same,%Inh,[2],0%
same,%Inh,[3],0%
same,%Inh,[4],8%
same,%Inh,[5],13%
same,%Inh,[6],25%
same,%Inh,[7],37%
same,%Inh,[8],0%
same,%Inh,[9],0%
same,%Inh,[10],16%
same,%Inh,[11],7%
same,%Inh,[12],0%
same,%Inh,[13],0%
same,%Inh,[14],0%
same,%Inh,[15],0%
same,%Inh,[16],16%
same,%Inh,[17],0%
same,%Inh,[18],0%
same,%Inh,[19],0%
same,%Inh,[20],17%
Cc1c(Cn2c(C)nn3c(=O)cc(N4CCOC(C)C4)nc23)cccc1C(F)(F)F (stereo not shown) [GSK2344444],%Inh,[1],0%
same,%Inh,[2],4%
same,%Inh,[3],0%
same,%Inh,[4],1%
same,%Inh,[5],27%
same,%Inh,[6],10%
same,%Inh,[7],0%
same,%Inh,[8],0%
same,%Inh,[9],0%
same,%Inh,[10],7%
same,%Inh,[11],0%
same,%Inh,[12],0%
same,%Inh,[13],10%
same,%Inh,[14],14%
same,%Inh,[15],21%
same,%Inh,[16],0%
same,%Inh,[17],0%
same,%Inh,[18],0%
same,%Inh,[19],0%
same,%Inh,[20],6%
c1ccc(-c2cc(-c3c[nH]nc3-c3ccccn3)ccn2)cc1 [GW576604],%Inh,[1],0%
same,%Inh,[2],0%
same,%Inh,[3],4%
same,%Inh,[4],16%
same,%Inh,[5],37%
same,%Inh,[6],1%
same,%Inh,[7],25%
same,%Inh,[8],0%
same,%Inh,[9],94.6%
same,%Inh,[10],0%
same,%Inh,[11],0%
same,%Inh,[12],10%
same,%Inh,[13],30%
same,%Inh,[14],21%
same,%Inh,[15],0%
same,%Inh,[16],0%
same,%Inh,[17],0%
same,%Inh,[18],3%
same,%Inh,[19],0%
same,%Inh,[20],1%
